The supplement of paper PMC6555819

Experiments:
Assay in all cases: PBM binding z-score (relative to random genomic background probes); higher = stronger binding; sequences stand for … in GC…GCGATTGACAGCGTAGAATGAAGG
[1] = tested on: PPARg:RXRa DBDmut IVT, anti-RXR (DBD mutation: RXRa K156A/R161A, NR concentration 270 nM, RXRa partner concentration 90 nM)
Outline: (§1)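 Each nuclear receptor dimer, without ligand, was incubated for 1 h on custom Agilent 4×180K protein-binding microarrays. Binding was detected with antibodies against each partner (one per run), and scanned fluorescence was regression-normalized. The binding z-scores are referenced to random human genomic background probes.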

[2] = tested on: PPARg:RXRa IVT, anti-PPARg (NR concentration 270 nM, RXRa partner concentration 90 nM)
Outline: as §1

[3] = tested on: PPARg DBDmut:RXRa IVT, anti-PPARg (DBD mutation: PPARg1 K132A/R137A, NR concentration 270 nM, RXRa partner concentration 90 nM)
Outline: as §1

[4] = tested on: PPARg DBDmut IVT, anti-PPARg (DBD mutation: PPARg1 K132A/R137A, NR concentration 270 nM)
Outline: as §1

[5] = tested on: PPARg homodimer (NR concentration 180 nM)
Outline: as §1

[6] = tested on: PXR:RXRa (NR concentration 270 nM, RXRa partner concentration 90 nM)
Outline: as §1

[7] = tested on: PXR homodimer (NR concentration 270 nM)
Outline: as §1

[8] = tested on: RARa:RXR (NR concentration 270 nM, RXRa partner concentration 90 nM)
Outline: as §1

[9] = tested on: RARa homodimer (NR concentration 270 nM)
Outline: as §1

[10] = tested on: RARb:RXRa (NR concentration 270 nM, RXRa partner concentration 90 nM)
Outline: as §1

[11] = tested on: RARb homodimer (NR concentration 270 nM)
Outline: as §1

[12] = tested on: RARg:RXRa (NR concentration 270 nM, RXRa partner concentration 90 nM)
Outline: as §1

[13] = tested on: RARg homodimer (NR concentration 270 nM)
Outline: as §1

[14] = tested on: RXRa DBDmut IVT, anti-RXR (DBD mutation: RXRa K156A/R161A, NR concentration 90 nM)
Outline: as §1

[15] = tested on: RXRa homodimer (NR concentration 180 nM)
Outline: as §1

[16] = tested on: THRa homodimer (NR concentration 90 nM)
Outline: as §1

[17] = tested on: VDR:RXRa (NR concentration 270 nM, RXRa partner concentration 90 nM)
Outline: as §1

[18] = tested on: VDR homodimer (NR concentration 270 nM)
Outline: as §1

Sequence	PBM binding z-score [1]	PBM binding z-score [2]	PBM binding z-score [3]	PBM binding z-score [4]	PBM binding z-score [5]	PBM binding z-score [6]	PBM binding z-score [7]	PBM binding z-score [8]	PBM binding z-score [9]	PBM binding z-score [10]	PBM binding z-score [11]	PBM binding z-score [12]	PBM binding z-score [13]	PBM binding z-score [14]	PBM binding z-score [15]	PBM binding z-score [16]	PBM binding z-score [17]	PBM binding z-score [18]
CGAACTAGATCAGAACAGGACAGTGAAGGATGAT	0.901	0.144	0.0731	0.309	0.437	-0.412	0.0691	-0.383	0.626	-0.179	0.0748	-0.355	0.431	0.063	0.00592	-0.243	-0.438	-0.111
GCTAGTTGGTCAGTAAAAGGTAACACACCGGTCG	0.651	0.622	-0.712	0.0528	0.535	0.2	0.0944	0.372	0.548	1.03	1.31	0.845	0.741	0.148	0.462	0.175	–	0.0919
CTCGAAAGGTCGTGCTCAGGTCAGTATACCAAAC	1.1	2.14	1.37	1.38	3.94	5.57	1.25	6.37	0.951	4.41	4.16	7.03	4.92	2.37	5.35	2.7	–	2.45
CAAACTAGGTCACTGAGGTCAAAGTCCGTGCGTA	8.41	8.65	1.56	0.597	4.26	6.53	12.1	6.4	0.887	4.89	5.53	6.59	7.09	3.56	6.35	5.12	–	7.63
CAAACTAGGTCACGTAAGGTCAAAGTCGAATGAC	8.55	9.19	2.78	1.76	2.46	6.83	2.57	6.43	1.84	5.38	5.56	7.3	7.46	2.68	6.84	5.19	7.01	4.03
TTACCGAGGTGAGCTGAGGTCGTTGATCCAACTC	1.35	2.15	0.433	-0.145	-0.159	5.27	0.0419	2.36	-0.912	1.76	1.58	1.48	1.04	0.0413	1.7	1.88	–	1.73
AATACAGGGTCATCGGAGGCCAGAGTACGCACAG	2.24	4.03	1.88	1.83	2.39	5.97	0.898	4.9	1.32	4.47	4.26	5.91	5.05	3.51	6.76	1.96	–	3.88
TTACCAAGGTGAGCTGAGGTCATTGATCCAACTC	1.49	2.8	-0.00582	-0.0839	1.23	6.15	3.42	4.75	0.362	3.44	3.91	3.65	3.31	0.946	4.03	4.43	–	4.32
CTCGAAAGGTCGATTGAGGTGAGTATACGGATAA	0.741	1.76	-0.148	0.11	0.805	4.35	0.0799	3.05	0.109	3.67	2.68	3.71	3.34	1.66	3.46	0.93	–	0.553
TAGCCTAGCTCAGATCGGGCCAGTATACGCTATA	-0.922	-0.645	-0.837	-1.92	-1.79	-1.09	-1.09	-1.21	-1.25	-1.89	-1.12	-0.862	-0.645	-1.11	-0.698	-0.99	–	-0.652
CAAACCAGGTCACCGGAAGGTCAAAGTCCGCATG	5.78	6.75	1.83	1.5	9.32	6.5	3.77	8.09	3.77	5.33	5.65	8.7	7.24	3.06	7.56	4.28	–	3.95
ATATGCAGGTTAGCTGGGGTCATTCAGACTAGGC	2.79	2.76	0.943	1.03	1.18	6.31	2.68	5.26	0.349	3.15	3.72	4.14	3.11	1.89	5.56	2.98	–	4.17
CCTAGTTGGTCAACGTCACACACGCTATAGGTAC	2.03	1.8	0.867	0.424	1.37	0.444	0.536	0.716	1.34	1.21	1.13	0.774	1.18	0.857	0.526	0.632	–	0.435
